Compounds without any hit were thinned out: in the full panel of roughly 83,000, 20% have a hit.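 Interpretation: 100, growth as untreated; towards 0, rising growth inhibition; 0, no net growth; 0 to -100, cell death. Compounds scoring below 10 were considered active.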 Values without a mark were called inactive. Active and inactive are the calls of the source.
How the values were obtained:
Assay in all cases: NCI-60 one-dose screen, 48 h (100 = growth as untreated, 0 = no growth, -100 = all killed)
Details in all cases: 10 µM unless noted
[1] = system: DU-145 prostate
[2] = system: K-562 leukemia
[3] = system: MALME-3M melanoma
[4] = system: MDA-MB-231 breast
[5] = system: RXF 393 renal
[6] = system: SF-268 CNS
[7] = system: SF-295 CNS
[8] = system: SF-539 CNS
[9] = system: UACC-257 melanoma
[10] = system: M14 melanoma
[11] = system: HCT-15 colon
[12] = system: HT29 colon
[13] = system: SNB-75 CNS
[14] = system: SNB-19 CNS
[15] = system: U251 CNS
[16] = system: PC-3 prostate
[17] = system: SK-MEL-5 melanoma
[18] = system: UACC-62 melanoma
[19] = system: LOX IMVI melanoma
[20] = system: SK-MEL-28 melanoma

`Cc1ccc(/C=C/C(=O)c2ccc(F)cc2)s1` showed a growth [1] of 90.8%, a growth [2] of 38.1% and a growth [3] of 78.9%. The growth [4] was 105%, the growth [5] was 84.8% and the growth [6] was 92.2%. For the same molecule, the growth [7] was 88.5%, the growth [8] was 103% and the growth [9] was 90.3%. For the same molecule, the growth [10] was 95.1%, the growth [11] was 67.3% and the growth [12] was 43.5%. For the same molecule, the growth [13] was 90.9%, the growth [14] was 88% and the growth [15] was 51.6%. The growth [16] was 63.8%, the growth [17] was 90.6% and the growth [18] was 72.7%. It also gave a growth [19] of 58.3% and a growth [20] of 105%.
`Cc1cc(Br)c(C)cc1Br` showed a growth [1] of 102%, a growth [2] of 89.8% and a growth [3] of 121%. It also gave a growth [4] of 111%, a growth [5] of 106% and a growth [6] of 100%. It also gave a growth [7] of 89.2%, a growth [8] of 103% and a growth [9] of 94.4%. The growth [10] was 100%, the growth [11] was 101% and the growth [12] was 94.2%. The growth [13] was 100%, the growth [14] was 108% and the growth [15] was 98.9%. It also gave a growth [16] of 95.8%, a growth [17] of 96.9% and a growth [18] of 102%. The growth [19] was 97.6% and the growth [20] was 103%.
Molecule `COc1cc(/C=C/C(=O)CC(=O)/C=C/c2ccc(OC(=O)C3C4CC5CC(C4)CC3C5)c(OC)c2)ccc1OC(=O)C1C2CC3CC(C2)CC1C3` (stereo not given) has a growth [1] of 120%, a growth [2] of 95.1% and a growth [3] of 78.4%. The growth [4] was 116%, the growth [5] was 110% and the growth [6] was 104%. It also gave a growth [7] of 98.9%, a growth [8] of 108% and a growth [9] of 102%. The growth [10] was 105%, the growth [11] was 135% and the growth [12] was 105%. For the same molecule, the growth [13] was 107%, the growth [14] was 106% and the growth [15] was 111%. The growth [16] was 82.8%, the growth [17] was 110% and the growth [18] was 114%. For the same molecule, the growth [19] was 108% and the growth [20] was 131%.
`O=C(CNC(=O)c1cccc2ccccc12)Nc1ccccc1Oc1cccc(O)c1` was tested, and the growth [1] was 17.1% [5 µM], the growth [2] was 9.03% [5 µM] (active) and the growth [3] was 63.6% [5 µM]. The growth [4] was 48.9% [5 µM], the growth [5] was -19% [5 µM] (active) and the growth [6] was 49.9% [5 µM]. The growth [7] was 3.33% [5 µM] (active), the growth [8] was -18.4% [5 µM] (active) and the growth [9] was 45% [5 µM]. For the same molecule, the growth [10] was -8.22% [5 µM] (active), the growth [11] was 22.6% [5 µM] and the growth [12] was 14.8% [5 µM]. The growth [13] was 4.28% [5 µM] (active), the growth [14] was 38% [5 µM] and the growth [15] was 14.3% [5 µM]. The growth [16] was 28.1% [5 µM], the growth [17] was 26.4% [5 µM] and the growth [18] was 44.9% [5 µM]. It also gave a growth [19] of 33.4% [5 µM] and a growth [20] of 57.3% [5 µM].
`COc1ccc2c(c1)CC[C@@H]1[C@@H]2CC[C@]2(C)[C@@H](O)C(=O)C[C@@H]12` gave a growth [1] of 104%, a growth [2] of 94.2% and a growth [3] of 148%. The growth [4] was 109%, the growth [5] was 134% and the growth [6] was 97.1%. The growth [7] was 109%, the growth [8] was 100% and the growth [9] was 106%. For the same molecule, the growth [10] was 110%, the growth [11] was 114% and the growth [12] was 105%. The growth [13] was 97.2%, the growth [14] was 102% and the growth [15] was 102%. For the same molecule, the growth [16] was 95.1%, the growth [17] was 107% and the growth [18] was 94.5%. It also gave a growth [19] of 94% and a growth [20] of 113%.
`COc1ccc(C2=NN(C(C)=O)C(c3cccc(Nc4ccnc5cc(Cl)ccc45)c3)C2)cc1` (stereo not given) gave a growth [1] of 62.3%, a growth [2] of 18.3% and a growth [3] of 65.8%. It also gave a growth [4] of 63%, a growth [5] of 51.1% and a growth [6] of 48.2%. For the same molecule, the growth [7] was 52.5%, the growth [8] was 72.7% and the growth [9] was 49.2%. The growth [10] was 40.2%, the growth [11] was 44.8% and the growth [12] was 7.9% (active). The growth [13] was 56.4%, the growth [14] was 56.5% and the growth [15] was 51%. For the same molecule, the growth [16] was 31%, the growth [17] was 43.7% and the growth [18] was 68.6%. It also gave a growth [19] of 42.7% and a growth [20] of 73%.
`CC1=C([Se]CC(OC(=O)[C@@H](CSSC(C)(C)C)NC(=O)C(C)(C)C)C(=O)NCCCCCC(=O)OCc2ccccc2)C(=O)c2ccccc2C1=O` (stereo not given in full) was tested, and the growth [1] was 13.3%, the growth [2] was 7.91% (active) and the growth [3] was -39.1% (active). For the same molecule, the growth [4] was -15.3% (active), the growth [5] was -33.5% (active) and the growth [6] was 7.11% (active). The growth [7] was -27.8% (active), the growth [8] was -69.4% (active) and the growth [9] was -20.8% (active). The growth [10] was -32.5% (active), the growth [11] was 20.4% and the growth [12] was -29.5% (active). The growth [13] was -92.5% (active), the growth [14] was -73.5% (active) and the growth [15] was -37.5% (active). The growth [16] was -20.8% (active), the growth [17] was -48.8% (active) and the growth [18] was -30.6% (active). For the same molecule, the growth [19] was 4.76% (active) and the growth [20] was -27.3% (active).
`O=C(CC1Sc2ccccc2NC1=O)NNc1cccc(Cl)c1Cl` (stereo not given) was tested, and the growth [1] was 108%, the growth [2] was 89.1% and the growth [3] was 54.6%. For the same molecule, the growth [4] was 83.5%, the growth [5] was 97.6% and the growth [6] was 91.4%. For the same molecule, the growth [7] was 92.4%, the growth [8] was 67.3% and the growth [9] was 99.1%. The growth [10] was 112%, the growth [11] was 97.1% and the growth [12] was 93.4%. It also gave a growth [13] of 92.2%, a growth [14] of 77.7% and a growth [15] of 83.7%. The growth [16] was 70.9%, the growth [17] was 85.5% and the growth [18] was 85.1%. It also gave a growth [19] of 88.8% and a growth [20] of 101%.

Reference: PubChem BioAssay (NCI)
